Experimental findings from PubChem BioAssay (NCATS) are described below.

Results filed as inconclusive are left out. Unmarked numbers belong to inactive results. Active and inactive are the calls of the source. Calls come from the whole dose curve; as a rule, active = well fitted cell-killing curve with a large enough effect; inconclusive = small, poorly fitted or top-dose-only effect, or effect the other way; inactive = no such curve, though single readings can be large or run the other way.
Potency is the fitted concentration of half-maximal effect.

The assay can be described thus: Quantitative High-Throughput drug screen in 47 multiple myeloma cell lines against the NCATS MIPE library collection: KMS12BM_JCRB cell viability assay (AID 1918971).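 For viability, % of DMSO: 100% = DMSO-only wells and 0% = media-only wells without cells.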 Note: nearly all actives have a fitted effect of over 35% in size. Conditions: KMS12BM myeloma viability, CellTiter-Glo ATP, 48 h; series mostly up to 45.8 µM; viability, % of DMSO: at the top concentration. Put shortly:
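Relative luminescence from CellTiter-Glo served as the viability signal, referenced to DMSO-treated (100%) and cell-free medium (0%) controls. Treatment lasted 48 hours at 37C with 500 cells per well.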
Turning to `Cc1ccc(C(N)=O)cc1Nc1nccc(-c2cn(C(C)C)c3cnccc23)n1`, the Potency is 16.6 µM (active).

`N#CCNC(=O)c1ccc(-c2ccnc(Nc3ccc(N4CCOCC4)cc3)n2)cc1`: the Potency was 14.8 µM (active).

Consider `c1ccc2c(CCNc3ccc(Nc4ccncc4)cc3)c[nH]c2c1`, for which the Potency is 13.2 µM (active).

On to `C#Cc1cccc(Nc2ncnc3cc(OC)c(OCCCCCCC(=O)NO)cc23)c1`, for which the Potency is 0.0662 µM (active).

For the compound `C[C@@H](Oc1cc(-n2cnc3ccc(CN4CCN(C)CC4)cc32)sc1C(N)=O)c1ccccc1C(F)(F)F`, the Potency was 0.0469 µM (active).

As to `CN(c1ncccc1CNc1nc(Nc2ccc3c(c2)CC(=O)N3)ncc1C(F)(F)F)S(C)(=O)=O`, the Potency was 9.35 µM (active).

In the case of `COc1cccc(Nc2c(C(N)=O)cnc3c(C)cc(S(=O)(=O)c4cccc(C(=O)N(C)C)c4)cc23)c1`, the “viability, % of DMSO” value is 134% [at 23.2 µM].

Turning to `COC(=O)C[C@](O)(CCCC(C)(C)O)C(=O)O[C@@H]1C(OC)=C[C@]23CCCN2CCc2cc4c(cc2[C@H]13)OCO4`, the “viability, % of DMSO” value was 137%.

On to `CCN(CC)CCCCNc1ncc2cc(-c3cc(OC)cc(OC)c3)c(NC(=O)NC(C)(C)C)nc2n1`, for which the Potency was 18.7 µM (active).

Take `Cc1ccc(NC(=O)C2(c3ccc4c(c3)OC(F)(F)O4)CC2)nc1-c1cccc(C(=O)O)c1`: the Potency is 0.0296 µM (active).

In the case of `CCCCN1CCC(CNC(=O)c2c3n(c4ccccc24)CCCO3)CC1`, the Potency was 10.5 µM (active).

In the case of `Fc1cc(-c2cccc3ncc(-c4cnn(C5CCNCC5)c4)nc23)cc(F)c1CN1CCOCC1`, the Potency is 18.7 µM (active).

Take `COc1ccc(-n2nc(C(N)=O)c3c2C(=O)N(c2ccc(N4CCCCC4=O)cc2)CC3)cc1`: the “viability, % of DMSO” value was 132%.

Turning to `O=C(CCCCCCNC(=O)c1cnc(N(c2ccccc2)c2ccccc2)nc1)NO`, the Potency is 2.96 µM (active).

Turning to `O=C(CCCCCCC(=O)Nc1ccc([C@H]2O[C@@H](CSc3nc(-c4ccccc4)c(-c4ccccc4)o3)C[C@@H](c3ccc(CO)cc3)O2)cc1)NO`, the Potency was 11.8 µM (active).

As to `COc1ccc(OC)c(-c2nnc3ccc(-c4ccc(OC)c(O[C@@H]5CCOC5)c4)nn23)c1`, the Potency was 10.5 µM (active).

For the compound `C[C@@H](Oc1cc(-c2cnn(C3CCNCC3)c2)cnc1N)c1c(Cl)ccc(F)c1Cl`, the Potency is 16.6 µM (active).

`CCN1CCN(CC(=O)Nc2ccc(-c3cccc4c(=O)cc(N5CCOCC5)oc34)c3sc4ccccc4c23)CC1`: the Potency was 1.05 µM (active).

For `OCc1ccc(-c2ccc(-c3ccc(CO)s3)o2)s1`, the Potency is 23.5 µM (active).

As to `O=C(c1ccc(Nc2nccc(-c3cc4ccccc4s3)n2)cc1)N1CCC(N2CCCC2)CC1`, the Potency is 13.2 µM (active).

As for `O=C(Nc1cn[nH]c1-c1nc2ccc(CN3CCOCC3)cc2[nH]1)NC1CC1`, the Potency is 5.9 µM (active).

In the case of `CC(C)c1ccc(Cn2ccc3c4c(N)nc(NC5CC5)nc4ccc32)cc1`, the Potency was 7.43 µM (active).

`Cc1cn(-c2cc(NC(=O)c3ccc(C)c(Nc4nccc(-c5cccnc5)n4)c3)cc(C(F)(F)F)c2)cn1`: the Potency was 20.9 µM (active).

Turning to `COc1cc2c(cc1-c1c(C)noc1C)ncc1[nH]c(=O)n([C@H](C)c3ccccn3)c12`, the Potency is 0.833 µM (active).

Take `OCCCNc1cc(-c2ccnc(Nc3cccc(Cl)c3)n2)ccn1`: the Potency was 0.132 µM (active).

On to `CC(C)(C)OC(=O)Nc1ccc(-c2cc(C(=O)NCCCCCCC(=O)NO)no2)cc1`, for which the Potency is 1.66 µM (active).

With `C[C@H]1C[C@@H]2[C@@H]([C@@H](O)C[C@@]3(C)[C@H]2CC[C@]3(O)C(=O)CO)[C@@]2(C)C=CC(=O)C=C12`, the “viability, % of DMSO” value was 123%.

On to `NC(=O)Nc1cc(-c2cccc(F)c2)sc1C(=O)N[C@H]1CCCNC1`, for which the Potency is 0.662 µM (active).

Turning to `Nc1nccc(Oc2ccc(NC(=O)c3c[nH]cc(-c4ccc(F)cc4)c3=O)cc2F)c1Cl`, the Potency was 16.6 µM (active).

`O=C(Cc1ccc(-c2ccc(OCCN3CCOCC3)cc2)cn1)NCc1ccccc1`: the Potency was 0.0372 µM (active).
